Results filed as inconclusive are left out. Where a call stands in place of a potency, no number is given. Active and inactive are the calls of the source. The call rests on the fitted dose curve; in most records, active means well fitted curve in the direction sought with a large enough effect; inconclusive means small, poorly fitted or top-dose-only effect, or another doubt; inactive means no such curve, though single readings can be large; an effect the other way counts as inactive or inconclusive.
System: not listed separately
Experiment: Primary qHTS for inhibitors of La Crosse Virus (LACV) - induced cell death in SH-SY5Y cells (AID 1508616);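 further: top concentration of the series differs between compounds; higher means more rescue of cells from virus-induced death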
Settings: SH-SY5Y LACV cytopathicity rescue, ATP luminescence, 6 d; series mostly up to 4.29 µM
Summary of the method: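 Protection against LACV-induced cell death is scored in SH-SY5Y cells exposed to compounds and virus (0.01 MOI) for 6 days. Data normalized to virus-infected DMSO wells and virus-free DMSO wells.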

SMILES	outcome
CNC(C)Cc1ccccc1OC (centres undefined)	inactive
CCCCCCCCC(=O)NCc1ccc(O)c(OC)c1	inactive
CCOC(=O)c1cncn1C(C)c1ccccc1 (centres undefined)	inactive
CCCC[N+]1(C)[C@@H]2CC(OC(=O)[C@H](CO)c3ccccc3)C[C@H]1[C@@H]1O[C@@H]12 (some centres undefined)	inactive
CCc1ccc(C2CCNCC2)cc1	inactive
CCC1(CC)C(=O)NC(=O)NC1=O	inactive
C1CN2CCC1CC2	inactive
NCc1cccnc1	inactive
O=c1[nH]c2cc(Cl)ccc2n1C1CCNCC1	inactive
O=C1CN2CCOC2(c2ccccc2Cl)c2cc(Cl)ccc2N1 (centres undefined)	inactive
CCCCCCCCCCCC[N+](C)(C)CCOc1ccccc1	inactive
CN(C)CCc1c[nH]c2ccc(O)cc12	inactive
O=c1n(Cl)c(=O)n(Cl)c(=O)n1Cl	inactive
C#C[C@]1(O)CC[C@H]2[C@@H]3CCC4=CC(=O)CCC4=C3C=C[C@@]21CC	inactive
C[C@]12CC[C@H]3[C@@H](CCC4=CC(=O)CC[C@@]43C)[C@@H]1CC[C@@H]2C(=O)O	inactive
CCCOC(=O)Cc1ccc(OCC(=O)N(CC)CC)c(OC)c1	inactive

SMILES	outcome
C[N+](C)(C)CCOC(=O)C(O)(c1ccccc1)c1ccccc1	inactive
C[C@H]1CNCCc2ccc(Cl)cc21	inactive
CC[n+]1c(-c2ccccc2)c2cc(N)ccc2c2ccc(N)cc21	inactive
CN(C)C(=O)Oc1cc(OC(=O)N(C)C)cc(C(O)CNC(C)(C)C)c1 (centres undefined)	inactive
CCCN(CCC)CCc1c[nH]c2ccccc12	inactive
CC1COC2(c3ccccc3Cl)c3cc(Cl)ccc3NC(=O)CN12 (centres undefined)	inactive
O=C(O)CCCCCCNC1c2ccccc2CCc2ccccc21	inactive
OC(O)C(Cl)(Cl)Cl	inactive
C[C@@H]1CC[C@H]2[C@@H](C)C(=O)O[C@@H]3O[C@@]4(C)CC[C@@H]1[C@]32OO4	inactive
CCN(Cc1ccc(Cl)nc1)/C(=C/[N+](=O)[O-])NC	inactive
Cc1nnc2n1-c1sc(CCC(=O)N3CCOCC3)cc1C(c1ccccc1Cl)=NC2	inactive
CN1C[C@@H](NS(=O)(=O)N(C)C)C[C@@H]2c3cccc4c3c(cn4C)C[C@H]21	inactive
COP(=S)(OC)Oc1ccc(Sc2ccc(OP(=S)(OC)OC)cc2)cc1	inactive
CC(CC(C(N)=O)(c1ccccc1)c1ccccc1)N(C)C (centres undefined)	inactive
CNC(=O)Oc1cccc2ccccc12	inactive

Molecular target: Calcium and integrin-binding protein 1 (Homo sapiens) (UniProt Q99828)
Sequence (Q99828 whole entry, looked up): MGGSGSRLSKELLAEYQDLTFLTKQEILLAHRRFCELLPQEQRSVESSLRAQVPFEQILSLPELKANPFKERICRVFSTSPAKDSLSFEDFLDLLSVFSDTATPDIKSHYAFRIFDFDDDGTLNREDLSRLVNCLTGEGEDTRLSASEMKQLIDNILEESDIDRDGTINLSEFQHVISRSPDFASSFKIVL
Experiment: Primary qHTS for Identification of Calcium Integrin Binding Protein 1 (CIB1) Competitor (AID 1508620);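 further: GST tagged CIB1 binding a fluorescein labelled alphaIIb integrin peptide tracer; top concentration of the series differs between compounds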
Settings: CIB1-GST / FITC-alphaIIb peptide fluorescence polarization; series mostly up to 114 µM
Summary of the method: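 CIB1-GST (1 uM final) and compound incubated 15 min at room temperature before adding FITC-alphaIIb peptide tracer (100 nM final). Competition for binding read by fluorescence polarization (ex 480, em 540) after another 15 min at room temperature.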

SMILES	Potency
CCC(=O)C(CCN(C)C)(c1ccccc1)c1ccccc1	inactive
Cc1c(Cl)c(=O)oc2cc(OP(=O)(OCCCl)OCCCl)ccc12	inactive
CCC1(c2cccc(O)c2)CCCCN(C)C1 (centres undefined)	inactive
Nc1ccc(Cl)cc1C(=O)c1ccccc1F	inactive
Oc1ccc2[nH]cc(CCCCN3CC=C(c4ccccc4)CC3)c2c1	inactive
CCC1(c2ccccc2)CCC(=O)NC1=O (centres undefined)	inactive

System: not listed separately
Experiment: Counterscreen qHTS for small molecule stabilizers of the endoplasmic reticulum resident proteome: GLuc-NoTag assay (AID 1508627); further: potency means the concentration at half of the fitted maximal effect
Settings: Gaussia luciferase NoTag secretion counterscreen, luminescence, thapsigargin 100 nM for final 4 h; series mostly up to 76.4 µM
Summary of the method: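 Luminescence of Gaussia luciferase secreted into the medium (coelenterazine, 0.07x final, unlysed cells) was the read-out. Human SH-SY5Y neuroblastoma cells constitutively secreting untagged GLuc received compound for 19 h, then 100 nM thapsigargin for 4 h.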

SMILES	Potency
CCCC[N+]1(C)[C@@H]2CC(OC(=O)[C@H](CO)c3ccccc3)C[C@H]1[C@@H]1O[C@@H]12 (some centres undefined)	inactive
Cc1c(Cl)c(=O)oc2cc(OP(=O)(OCCCl)OCCCl)ccc12	inactive
CC[n+]1c(-c2ccccc2)c2cc(N)ccc2c2ccc(N)cc21	20 µM (active)
Oc1ccc2[nH]cc(CCCCN3CC=C(c4ccccc4)CC3)c2c1	inactive

System: not listed separately
Experiment: Primary qHTS for small molecule stabilizers of the endoplasmic reticulum resident proteome: Secreted ER Calcium Modulated Protein (SERCaMP) assay (AID 1508630)
Settings: SH-SY5Y GLuc-SERCaMP (Gaussia luciferase released on ER calcium loss) secretion, thapsigargin, luminescence; series mostly up to 38.4 µM
Summary of the method: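 GLuc-SERCaMP-expressing SH-SY5Y cells, pretreated 16 h with compound, are challenged with thapsigargin to empty ER calcium stores; after 4 h, coelenterazine is added directly to the medium and luminescence is imaged.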

SMILES	outcome
CNC(C)Cc1ccccc1OC (centres undefined)	inactive
CCCCCCCCC(=O)NCc1ccc(O)c(OC)c1	inactive
CCOC(=O)c1cncn1C(C)c1ccccc1 (centres undefined)	inactive
Cc1ccc([N+](=O)[O-])[c]2c1[O][Hg]2	inactive
CCC1(CC)C(=O)NC(=O)NC1=O	inactive
C1CN2CCC1CC2	inactive
NCc1cccnc1	inactive
O=c1[nH]c2cc(Cl)ccc2n1C1CCNCC1	inactive
O=C1CN2CCOC2(c2ccccc2Cl)c2cc(Cl)ccc2N1 (centres undefined)	inactive
CCCCCCCCCCCC[N+](C)(C)CCOc1ccccc1	inactive
C#C[C@]1(O)CC[C@H]2[C@@H]3CCC4=CC(=O)CCC4=C3C=C[C@@]21CC	inactive
CCCOC(=O)Cc1ccc(OCC(=O)N(CC)CC)c(OC)c1	inactive
C[N+](C)(C)CCOC(=O)C(O)(c1ccccc1)c1ccccc1	inactive
C[C@H]1CNCCc2ccc(Cl)cc21	inactive
CN(C)C(=O)Oc1cc(OC(=O)N(C)C)cc(C(O)CNC(C)(C)C)c1 (centres undefined)	inactive
CCCN(CCC)CCc1c[nH]c2ccccc12	inactive
CC1COC2(c3ccccc3Cl)c3cc(Cl)ccc3NC(=O)CN12 (centres undefined)	inactive
O=C(O)CCCCCCNC1c2ccccc2CCc2ccccc21	inactive
OC(O)C(Cl)(Cl)Cl	inactive
C[C@@H]1CC[C@H]2[C@@H](C)C(=O)O[C@@H]3O[C@@]4(C)CC[C@@H]1[C@]32OO4	inactive
Cc1nnc2n1-c1sc(CCC(=O)N3CCOCC3)cc1C(c1ccccc1Cl)=NC2	inactive
CN1C[C@@H](NS(=O)(=O)N(C)C)C[C@@H]2c3cccc4c3c(cn4C)C[C@H]21	inactive
CC(CC(C(N)=O)(c1ccccc1)c1ccccc1)N(C)C (centres undefined)	inactive

Source: PubChem BioAssay (NCATS)
